Where “and” joins values, the source holds several entries; their conditions need not be identical. Equal values may be shown once. This is part of a sample that, as a whole, favours compounds with a hit. Of some 83,000 tested, about 20% had one in any assay.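 Compound tested at a single concentration for 48 hours in 96-well plates; a percent growth value below 10 was scored as active.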 Calls of active or inactive are those of the source.
How the values were obtained:
Test in all cases: NCI-60 one-dose screen, 48 h (100 = growth as untreated, 0 = no growth, -100 = all killed)
Settings in all cases: 10 µM unless noted
[1] = system: NCI-H23 lung
[2] = system: NCI-H226 lung
[3] = system: NCI-H322M lung
[4] = system: HOP-62 NSCLC
[5] = system: NCI-H460 lung
[6] = system: HOP-92 NSCLC
[7] = system: A549/ATCC NSCLC
[8] = system: 786-0 renal
[9] = system: COLO 205 colon
[10] = system: DU-145 prostate
[11] = system: K-562 leukemia
[12] = system: MALME-3M melanoma
[13] = system: MDA-MB-231 breast
[14] = system: RXF 393 renal
[15] = system: SF-268 CNS
[16] = system: SF-295 CNS
[17] = system: SF-539 CNS
[18] = system: UACC-257 melanoma
[19] = system: M14 melanoma
[20] = system: NCI-H522 lung

Row | SMILES | growth [1] | growth [2] | growth [3] | growth [4] | growth [5] | growth [6] | growth [7] | growth [8] | growth [9] | growth [10] | growth [11] | growth [12] | growth [13] | growth [14] | growth [15] | growth [16] | growth [17] | growth [18] | growth [19] | growth [20]
1 | COc1ccc(/C(C#N)=C/c2ccccn2)cc1 | 98% (inactive) and 102% (inactive) | 95.9% (inactive) and 128% (inactive) | 108% (inactive) and 110% (inactive) | 112% (inactive) and 109% (inactive) | 105% (inactive) and 103% (inactive) | 99.8% (inactive) | 101% (inactive) and 103% (inactive) | 96.7% (inactive) and 73.8% (inactive) | 112% (inactive) and 173% (inactive) | 107% (inactive) and 120% (inactive) | 101% (inactive) and 85.6% (inactive) | 129% (inactive) and 134% (inactive) | 107% (inactive) and 127% (inactive) | 99% (inactive) and 96.4% (inactive) | 99.1% (inactive) and 122% (inactive) | 102% (inactive) and 134% (inactive) | 108% (inactive) and 106% (inactive) | 110% (inactive) and 112% (inactive) | 109% (inactive) and 111% (inactive) | 
2 | CCOC(=O)c1c(C)oc(C)c(C(=O)OCC)c1=O | 91.8% (inactive) and 96% (inactive) | 95.9% (inactive) and 104% (inactive) | 99.7% (inactive) and 107% (inactive) | 99.9% (inactive) and 96.7% (inactive) | 108% (inactive) and 104% (inactive) | 98.3% (inactive) and 73.8% (inactive) | 104% (inactive) and 106% (inactive) | 98.8% (inactive) and 104% (inactive) | 117% (inactive) | 118% (inactive) and 110% (inactive) | 102% (inactive) and 87% (inactive) | 133% (inactive) and 100% (inactive) | 109% (inactive) and 108% (inactive) | 104% (inactive) and 117% (inactive) | 102% (inactive) and 104% (inactive) | 133% (inactive) and 105% (inactive) | 102% (inactive) and 92.8% (inactive) | 102% (inactive) and 107% (inactive) | 98.8% (inactive) | 
3 | CN1C(=O)C(N=Nc2ccc([N+](=O)[O-])cc2)SC1=S (centres undefined) | 64.1% (inactive) and 43.7% (inactive) | 80.9% (inactive) and 70.3% (inactive) | 62.2% (inactive) and 71.8% (inactive) | 41.1% (inactive) and 53.7% (inactive) | 37.7% (inactive) and 45.3% (inactive) | 61.2% (inactive) and 62.9% (inactive) | 71% (inactive) and 76.3% (inactive) | 70.2% (inactive) and 75.1% (inactive) | 67% (inactive) and 74.4% (inactive) | 90.7% (inactive) and 89.2% (inactive) | 43.1% (inactive) | 80.1% (inactive) and 99.9% (inactive) | 76.7% (inactive) and 87% (inactive) | 80% (inactive) and 94.2% (inactive) | 65.2% (inactive) and 67.6% (inactive) | 185% (inactive) and 46.3% (inactive) | 67.2% (inactive) and 68.2% (inactive) | 76.3% (inactive) and 84.2% (inactive) | 59.6% (inactive) and 59.5% (inactive) | 
4 | c1ccc(NCc2ccc3c(c2)OCO3)cc1 | 100% (inactive) and 105% (inactive) | 103% (inactive) and 97.9% (inactive) | 114% (inactive) and 99.2% (inactive) | 93.7% (inactive) and 101% (inactive) | 105% (inactive) and 99.4% (inactive) |  | 103% (inactive) and 95.3% (inactive) | 102% (inactive) and 96.8% (inactive) | 113% (inactive) and 102% (inactive) | 111% (inactive) and 108% (inactive) | 105% (inactive) and 98.7% (inactive) | 106% (inactive) and 119% (inactive) | 100% (inactive) and 106% (inactive) | 104% (inactive) and 95.2% (inactive) | 99.1% (inactive) and 99.4% (inactive) | 105% (inactive) | 102% (inactive) and 91.4% (inactive) | 101% (inactive) and 97.5% (inactive) | 101% (inactive) | 91.1% (inactive) and 95.6% (inactive)
5 | N#CC(C#N)=C/C=C/c1cccc([N+](=O)[O-])c1 | 19.4% (inactive) and -19.3% (active) | 21.8% (inactive) and -24.7% (active) | 59.9% (inactive) and 26.4% (inactive) | -4.35% (active) and -23.7% (active) | -7.92% (active) and -72.3% (active) |  | 34.1% (inactive) and 10.2% (inactive) | 26.2% (inactive) and -22.1% (active) | 1.24% (active) and -26.8% (active) | -26.8% (active) and -24.1% (active) | 7.22% (active) and 3.61% (active) | 7.87% (active) | 9.84% (active) and 8.38% (active) | -68.9% (active) and -73.5% (active) | 6.01% (active) and -8.99% (active) | 37.1% (inactive) and -41.1% (active) | 8.63% (active) and 4.54% (active) | -32% (active) and -64.4% (active) | -37.1% (active) and -74.9% (active) | -55.5% (active) and -70.5% (active)
6 | CN1CCN(CCC=C2c3ccccc3Sc3ccc(S(=O)(=O)N(C)C)cc32)CC1 | 84.4% (inactive) and 91% (inactive) | 111% (inactive) and 108% (inactive) | 66.9% (inactive) and 77.2% (inactive) | 75.9% (inactive) and 83.8% (inactive) | 82.7% (inactive) and 82% (inactive) | 29.4% (inactive) |  | 41.6% (inactive) and 58.5% (inactive) | -83.1% (active) and 44% (inactive) | 88.1% (inactive) and 101% (inactive) | 1.04% (active) and -15.5% (active) | -13.1% (active) and 40.5% (inactive) | 42.8% (inactive) and 69.3% (inactive) | 30.4% (inactive) and 60% (inactive) |  |  |  | -83.1% (active) and -57.7% (active) | -67% (active) and -79.2% (active) | 44.2% (inactive) and 58.5% (inactive)
7 | Cc1nn(-c2ccc(Cl)cc2)c2ncnc(N/N=C/c3ccccc3O)c12 | 37% (inactive) and 18.5% (inactive) | 52.8% (inactive) and 27.9% (inactive) | 33.3% (inactive) and 7.57% (active) | 7.93% (active) and 9.97% (active) | 5.04% (active) and 1.12% (active) | 44.1% (inactive) and 26.6% (inactive) | 9.46% (active) and 12.8% (inactive) | 8.99% (active) and 6.59% (active) | 18.7% (inactive) and 4.16% (active) | 19.1% (inactive) and 21% (inactive) | 18.5% (inactive) and 14.7% (inactive) | 48.7% (inactive) and 0.643% (active) | 32.6% (inactive) and 32.4% (inactive) | 25.7% (inactive) and 14.5% (inactive) | 9.67% (active) and 7.69% (active) | 24.5% (inactive) and 10% (inactive) | 14% (inactive) and 4.62% (active) | -3.7% (active) and 9.92% (active) | 0.303% (active) | 
8 | COc1cc(-c2nccc3cc4c(cc23)OCO4)cc(OC)c1OC | 56.9% (inactive) and 46.7% (inactive) | 62.9% (inactive) and 49.7% (inactive) | 66.1% (inactive) and 71.6% (inactive) | 38.1% (inactive) and 39.4% (inactive) | 18.1% (inactive) and 14.8% (inactive) | 58.3% (inactive) | 46.6% (inactive) and 38.9% (inactive) | 38.6% (inactive) and 66.7% (inactive) | 11.2% (inactive) and -13.8% (active) | 51.9% (inactive) and 30.2% (inactive) | 13.4% (inactive) and 21% (inactive) | 62.2% (inactive) and 44.7% (inactive) | 40.3% (inactive) and 48.9% (inactive) | 6.69% (active) and 22.1% (inactive) | 43.8% (inactive) and 40.6% (inactive) | 19.2% (inactive) and 15.7% (inactive) | 19.9% (inactive) and 18.8% (inactive) | 52.8% (inactive) and 39.3% (inactive) | 14% (inactive) and 23.1% (inactive) | 
